Source: PubChem BioAssay AID1985 (Southern Research Specialized Biocontainment Screening …, 2009)
The whole screen tested about 2,300 compounds, of which about 1,000 (43%) were called active. How the calls were made is not given here. The set was probably picked from earlier hits. The list shows a part of the results. Entries with a potency or affinity are not part of this list.

experiment: modified counter assay using GFP fluorescence, PhoP regulon inhibitor project, dose response (AID 1985); conditions: S. Typhi, 4 h; series mostly up to 150 µM; inhibition: at the top concentration

| SMILES | inhibition |
| --- | --- |
| O=C(CN1C2=NCCN2c2ccccc21)c1ccc2c(c1)OCO2 | 9.44% (inactive) |
| CN(C)C(/C=C/Nc1ccc(F)cc1F)=C(C#N)C#N | -10.3% (inactive) |
| CCOc1ccc(NC(=O)CN(C)C(=O)c2ccccc2CCc2ccccc2)cc1OCC | -32.9% (inactive) |
| CC(C)CC(=O)Nc1ccc(-c2cn3cccnc3n2)cc1 | 14.1% (inactive) |
| CCOc1ccc(NC(N)=O)cc1 | 15.4% (inactive) |
| CCOc1ccc(-c2nc(N)ncc2-c2ccccc2)c(O)c1 | 18.8% (inactive) |
| Cc1ccc(Cn2c(=N)c(C(=O)NCc3ccco3)cc3c(=O)n4ccccc4nc32)cc1 | 16.6% (inactive) |
| CCn1cnc2cc(NCc3ccc(Br)cc3)ccc21 | 15.8% (inactive) |
| NC(=O)CN1N=C(c2cc(Cl)sc2Cl)CSC1=O | 4.36% (inactive) |
| CN1C(=O)c2ccc(NC(=O)C3CCCCC3)cc2C1=O | -8.71% (inactive) |
| COc1ccc(C(=O)Nc2cc3c(cc2OC)CCCC3)cc1Br | -5.35% (inactive) |
| CCCCN(CCCC)CCNC(=O)CSCc1ccc(C)cc1 | -17.4% (inactive) |
| COCc1[nH]nc2c1C(c1ccc(OC)cc1)C(C#N)=C(N)O2 (stereo not given) | -3.75% (inactive) |
| COc1cccc(/C=N/NC(=O)CO/N=C(\C)c2cccs2)c1OC | 34.1% (inactive) |
| COc1ccccc1NC(=O)Cn1cnc2c(nnn2-c2ccc(C)cc2)c1=O | -10.9% (inactive) |
| CCCCn1cnc2cc(NCc3cccc(OC)c3O)ccc21 | 28.6% (inactive) |
| COc1cccc(/C=N/NC(=O)CNC(=O)CCc2ccccc2)c1O | 24.4% (inactive) |
| Cc1ccc(C)c2[nH]c(=O)c(CN(Cc3cccnc3)C(=S)NCc3ccco3)cc12 | -16.5% (inactive) |
| C=CCn1c(NC(C)c2cc(Cl)ccc2O)nc2ccccc21 (stereo not given) | -14.7% (inactive) |
| COc1ccc(C2=NN3C(=O)c4c(ccc(OC)c4OC)C3C2)cc1 (stereo not given) | 9.8% (inactive) |
| O=C(NCc1cccnc1)C1c2ccccc2C(=O)N1Cc1ccccc1 (stereo not given) | -16.2% (inactive) |
| O=C(NCc1cccnc1)c1ccc(Cl)cc1[N+](=O)[O-] | -10.5% (inactive) |
| COC(=O)Cn1c(=O)c(C)nc2ccccc21 | -9.43% (inactive) |
| Clc1ccc(Cn2cc(Br)cn2)cc1Cl | 3.19% (inactive) |

| SMILES | inhibition |
| --- | --- |
| C=C(C)Cn1c(-c2ccc(OC)cc2)nc2ccccc21 | 3.51% (inactive) |
| COc1ccc(N2CCN(C(=O)c3cc4c(s3)-c3ccccc3S(=O)(=O)C4)CC2)cc1 | -14.6% (inactive) |
| CCCC(=O)Nc1c2c(nn1-c1ccc(C)cc1C)CSC2 | 1.8% (inactive) |
| CN(C)C(=O)COC(=O)/C=C/c1ccccc1[N+](=O)[O-] | -11.5% (inactive) |
| Oc1ccc(C2NCc3ccccc3-n3cccc32)cc1Cl (stereo not given) | -0.67% (inactive) |
| COC(=O)C(NC(C)=O)(Nc1nc2c(s1)CCCC2)C(F)(F)F (stereo not given) | -28.5% (inactive) |
| CCN1CCN(CCCNC(=O)c2ccc(/C=C3/Sc4ccccc4N(Cc4ccccc4F)C3=O)cc2)CC1 | 33.6% (inactive) |
| CCN1CCN(CCNC(=O)c2ccc(/C=C3/Sc4ccccc4N(Cc4cccc(C)c4)C3=O)cc2)CC1 | 12.9% (inactive) |
| S=C1NCN(C2CCCCC2)CN1c1ccccc1 | 36.9% (inactive) |
| CC(=O)C1C(c2ccc(OC(F)F)cc2)NC(=O)NC1(O)C(F)(F)F (stereo not given) | 3.26% (inactive) |
| COc1ccc(C2C3=C(CC(C)(C)CC3=O)Nc3cc4c(cc32)OCO4)cc1 (stereo not given) | 1.35% (inactive) |
| CCc1nc(C)ccc1OCC(=O)NCCCN(C)C | 2.34% (inactive) |
| CCc1nc(C)ccc1OCC(=O)N(CC)CC | 11.3% (inactive) |
| Cc1cc(C)n(/N=C/c2cc(Cl)cc(Cl)c2O)c(=O)c1 | 23.2% (inactive) |
| CC1CCN(C(=O)C2CCCN(S(C)(=O)=O)C2)CC1 (stereo not given) | -2.3% (inactive) |
| NC(=O)c1ccc[n+](CC(=O)c2cccc([N+](=O)[O-])c2)c1 | -10.5% (inactive) |
| Cc1ccc(C(=O)Nc2ccc3c(c2)ncn3C)cc1 | 36.9% (inactive) |
| COc1ccc(/C=N/NC(=O)c2cccnc2)c(C(=O)O)c1OC | -1.18% (inactive) |
| COc1cccc(/C=N/NC(=O)CNC(=O)COc2cccc(C)c2)c1O | 14.2% (inactive) |
| CCCC1=C(C(=O)OCC)C(c2ccc(O)cc2)n2ncnc2N1 (stereo not given) | 3.12% (inactive) |
| O=C(CCc1nc2ccccc2s1)NC1CCOC1=O (stereo not given) | 11.8% (inactive) |
| COc1ccc(CCNC(=O)CSc2ccc(-c3ccncc3)nn2)cc1 | -11.4% (inactive) |
| COC(=O)c1ccc(NC(=O)CO/N=C2\CCCc3nonc32)cc1 | 0.85% (inactive) |
| Cc1ccc2cc(-c3noc(C4CCCO4)n3)c(=O)[nH]c2c1 (stereo not given) | -6.59% (inactive) |

| SMILES | inhibition |
| --- | --- |
| CC(C)c1ccc2oc(=O)cc(CN3CCN(c4ccc(F)cc4)CC3)c2c1 | -5.48% (inactive) |
| Cc1ccc(NC(=O)Cc2ccc(F)cc2)cc1 | -1.3% (inactive) |
| Cc1ccc(NC(=O)COc2ccccc2CNC(C)(C)CC(C)(C)C)cc1 | 17.6% (inactive) |
| c1ccc2c(c1)C(=NC1CCCCC1)NC2=NC1CCCCC1 | 19.5% (inactive) |
| Cc1nn(-c2cc(N3CCNCC3)ccc2[N+](=O)[O-])c(=O)c2ccccc12 | 5.09% (inactive) |
| Cc1cc(N2CCCCC2)c(F)cc1[N+](=O)[O-] | -27.7% (inactive) |
| CCN(CC(=O)Nc1ccc(C(=O)OC)cc1)C1CCCCC1 | 15.1% (inactive) |
| Cc1ccc(N2C(=O)[C@@H]3[C@H](C2=O)[C@H]2C=CC=NN2[C@@H]3C(=O)Nc2ccc(Cl)cc2)cc1 | -11.7% (inactive) |
| COC(=O)c1cccc(C(=O)N2CCCC(CCC(=O)N(C)CCc3ccccn3)C2)c1 (stereo not given) | -17.6% (inactive) |
| Clc1ccc2c(NCc3ccccn3)ccnc2c1 | 12.8% (inactive) |
| C[C@@H](CO)NC(=O)c1ccc2c3n(nc2c1)-c1ccc(Cl)cc1CO3 | 17.5% (inactive) |
| CCCCCc1nc2c(c3c1CCCC3)CCCC2 | 18.7% (inactive) |
| N=C1c2ccccc2CN1c1ncccn1 | -13.2% (inactive) |
| CCCN1CCC(NCc2cn(C)nc2-c2ccc(Oc3ccccc3)cc2)CC1 | 20.2% (inactive) |
| CN(C)CCCNC(=O)c1ccc(-c2nc(-c3ccc(Cl)cc3)cs2)cc1 | 28% (inactive) |
| CN(C)CCNC(=O)/C(=C/c1ccc(-c2ccc(Cl)cc2)o1)NC(=O)c1ccccc1 | 25.4% (inactive) |
| O=C(N/N=C/c1ccc(-c2ccc(Br)cc2)o1)c1ccc2c(c1)OCO2 | 28.8% (inactive) |
| CCOC(=O)COn1c(=O)c(-c2cccs2)[n+]([O-])c2ccccc21 | 21.9% (inactive) |
| O=C(O)C1CCCCC1C(=O)NCCc1ccncc1 (stereo not given) | -26.7% (inactive) |
| C#CCOCCOCCOCCNc1nc(N2CCN(C(=O)CCCCCCCCCCNC(=O)[C@@H](CCSC)n3cc(CCO)nn3)CC2)nc(N2CCN(C(=O)CCCCCCCCCCNC(=O)[C@H]([C@@H](C)CC)n3cc(CCCCN=C(N)N)nn3)CC2)n1 | -37.3% (inactive) |
| Cn1c(=O)c2c(nc(Br)n2CCSc2nc3ccccc3o2)n(C)c1=O | -14.5% (inactive) |
| CC(=O)c1cccc(CN2CCN(C3CCCC3)C(CCO)C2)c1 (stereo not given) | -5.89% (inactive) |
